Source: PubChem BioAssay (NCATS)
Unmarked numbers belong to inactive results. Inconclusive results are not listed. Where a call stands in place of a potency, no number is given. Calls of active or inactive are those of the source. Calls come from the whole dose curve; as a rule, active = well fitted curve in the direction sought with a large enough effect; inconclusive = small, poorly fitted or top-dose-only effect, or another doubt; inactive = no such curve, though single readings can be large; an effect the other way counts as inactive or inconclusive.

System: not listed separately
Test: qHTS for inhibitors of adenylyl cyclases using a fission yeast platform: a pilot screen against the NCATS LOPAC library (AID 1347410)
Settings: S. pombe CHP2027, fbp1-GFP fluorescence, 18 h, yeast expressing mammalian AC9 and human GNAS; series mostly up to 57.5 µM
In short: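 Read-out: fbp1-GFP fluorescence by laser scanning cytometry (488 nm laser), a gain of signal when AC/cAMP-PKA signalling is inhibited. Strain CHP2027 expressing AC9, GNAS and PDE4D2; compounds at up to 57 µM; 18 h, 30C.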
For `NC(N)=Nc1nc(CSCC/C(N)=N/S(N)(=O)=O)cs1`, the outcome was “inactive”.
In the case of `CCCNC(=O)NS(=O)(=O)c1ccc(Cl)cc1`, the outcome is reported as “inactive”.
For `Clc1ccc(C(c2ccc(Cl)cc2)n2cc[n+](CC(OCc3ccc(Cl)cc3Cl)c3ccc(Cl)cc3Cl)c2)cc1` (stereo unspecified), the outcome was “inactive”.
In the case of `O=c1cc(-c2ccc(O)cc2)oc2cc(O)cc(O)c12`, the outcome is reported as “inactive”.
With `CCN(CC)CCNC(=O)c1ccc(N)cc1` the outcome was “inactive”.
For `CC/C(=C(\c1ccccc1)c1ccc(OCCN(C)C)cc1)c1ccccc1`, the outcome was “inactive”.
In the case of `CC1(C)CCC2=C(O1)c1ccccc1C(=O)C2=O`, the outcome is reported as “inactive”.
In the case of `CC(C)(C)c1ccc(C(O)CCCN2CCC(C(O)(c3ccccc3)c3ccccc3)CC2)cc1` (stereo unspecified), the outcome is reported as “inactive”.

System: not listed separately
Test: qHTS to identify inhibitors of the type 1 interferon - major histocompatibility complex class I in skeletal muscle: primary screen against the NCATS Mechanism Interrogation Plate v5.0 (MIPE) Libary (AID 1347411); note: nearly all actives have a fitted effect of over 65% in size; note: potency is the fitted concentration of half-maximal effect
Settings: iHSKM cells + IFN-b, HiBiT-tagged MHC-I luminescence, 24 h; series mostly up to 45.8 µM
In short: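 IFN-beta-driven (4 ng/ml) HLA-B-HiBit expression in CRISPR-tagged C25cl48 myoblasts; compounds 11-pt, 1:3, max 46 uM, 24 hr exposure; lytic NanoLuc complementation luminescence.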
For `O=C(Nc1ccccc1-c1cn2c(CN3CCNCC3)csc2n1)c1cnc2ccccc2n1`, the Potency was 14.7 µM (active).
For `Cc1ccc(C(=O)Nc2cccc(C(F)(F)F)c2)cc1Nc1nc(-c2cccnc2)nc2c1cnn2C`, the Potency was 33 µM (active).
For `CC(=O)Oc1cc2c(s1)CCN(C(C(=O)C1CC1)c1ccccc1F)C2` (stereo unspecified), the Potency was “inactive”.
In the case of `C=C1C(=O)[C@@]23C(CC[C@@H]1[C@H]2O)[C@@]12CO[C@]3(O)[C@@H](O)[C@@H]1C(C)(C)CC[C@@H]2O` (stereo partly specified), the Potency is reported as 6.58 µM (active).
For `N#Cc1ccc(NC(=O)Nc2ccccc2Br)c2n[nH]nc12`, the Potency was “inactive”.
With `Clc1ccc(C(c2ccc(Cl)cc2)n2cc[n+](CC(OCc3ccc(Cl)cc3Cl)c3ccc(Cl)cc3Cl)c2)cc1` (stereo unspecified) the Potency was 16.5 µM (active).
For `CCCCCN(C)CCC(O)(P(=O)(O)O)P(=O)(O)O`, the activity change, negative = inhibition was -11.6% [at 5.1 µM].
For `CCNc1cc(NC2CCC(O)CC2)nc(Nc2ccc3c(ccn3Cc3ccccc3)c2)n1` (stereo unspecified), the Potency was “inactive”.
For `COc1ccc(-c2coc3cc(O)cc(O)c3c2=O)cc1`, the Potency was 16.5 µM (active).
With `Nc1ncnc2ccccc12` the Potency was “inactive”.
With `CS(=O)(=O)N(Cc1ccco1)CC(O)Cn1c2ccccc2c2ccccc21` (stereo unspecified) the Potency was “inactive”.
In the case of `CC(C)(C)OC(=O)N[C@H]1CCCCCC=C[C@@H]2C[C@@]2(C(=O)NS(=O)(=O)C2CC2)NC(=O)[C@@H]2C[C@@H](OC(=O)N3Cc4cccc(F)c4C3)CN2C1=O`, the Potency is reported as “inactive”.
With `NS(=O)(=O)c1cccc2c1C(=O)c1cccc(O)c1C2=O` the Potency was 0.415 µM (active).
For `O=C(O)c1c(Cl)c(Cl)c(Cl)c(Cl)c1-c1c2cc(I)c(=O)c(I)c-2oc2c(I)c(O)c(I)cc12`, the Potency was 8.29 µM (active).
With `O=C(NCc1ccncc1)C12C[C@H]3C[C@@H](C1)CC(c1ccc(Cl)cc1)(C3)C2` the Potency was “inactive”.
With `O=C(O)c1ccc(-c2c[nH]c3ncc(-c4ccccc4)cc23)cc1C1CCCC1` the Potency was “inactive”.
With `CC(=O)OC1C(C)OC(Oc2c(-c3ccc(O)cc3)oc3cc(O)cc(O)c3c2=O)C(O)C1OC(C)=O` (stereo unspecified) the Potency was “inactive”.
For `O=C(Nc1c(Cl)cncc1Cl)c1ccc(OC(F)F)c(OCC2CC2)c1`, the Potency was “inactive”.
In the case of `N#CC1(c2ccc(NC(=O)c3cccnc3NCc3ccncc3)cc2)CCCC1`, the Potency is reported as “inactive”.
For `CC/C(=C(\c1ccccc1)c1ccc(OCCN(C)C)cc1)c1ccccc1`, the Potency was 30.1 µM (active).
For `Nc1ncnc2c1nc(Cl)n2[C@@H]1O[C@H](CO)[C@@H](O)[C@@H]1O`, the Potency was “inactive”.
For `Clc1ccc(CCC(Cn2ccnc2)Sc2c(Cl)cccc2Cl)cc1` (stereo unspecified), the Potency was “inactive”.
With `CC(C)(C)COc1ccc(-n2cc(C(=O)O)cn2)cc1C#N` the Potency was “inactive”.
For `COc1cccc([C@@H](C)NCCCc2ccccc2Cl)c1`, the Potency was “inactive”.
For `O=C(Nc1cc(Cl)cc2c1[nH]c1cnccc12)c1cccnc1`, the Potency was “inactive”.
With `NC(=O)[C@@H](CCC(F)(F)F)N(Cc1ccc(-c2ncon2)cc1F)S(=O)(=O)c1ccc(Cl)cc1` the Potency was “inactive”.
For `O=C1C(Cl)=C(NCCN2CCOCC2)C(=O)c2ncccc21`, the Potency was 2.94 µM (active).
In the case of `O=c1cc(-c2cccc3c2Sc2ccccc2S3)oc(N2CCOCC2)c1`, the Potency is reported as “inactive”.
For `NC(=O)c1ccc2nc(-c3ccc(Oc4ccc(Cl)cc4)cc3)[nH]c2c1`, the Potency was “inactive”.
With `O=C(O)C(O)Cc1ccc(O)c(O)c1` (stereo unspecified) the Potency was “inactive”.
In the case of `C[C@H](NC(=O)C(=O)Nc1ccccc1C(C)(C)C)C(=O)N[C@@H](CC(=O)O)C(=O)COc1c(F)c(F)cc(F)c1F`, the Potency is reported as 13.1 µM (active).

Molecular target: Protein phosphatase 1D (Homo sapiens) (UniProt O15297)
Sequence (O15297 whole entry, looked up): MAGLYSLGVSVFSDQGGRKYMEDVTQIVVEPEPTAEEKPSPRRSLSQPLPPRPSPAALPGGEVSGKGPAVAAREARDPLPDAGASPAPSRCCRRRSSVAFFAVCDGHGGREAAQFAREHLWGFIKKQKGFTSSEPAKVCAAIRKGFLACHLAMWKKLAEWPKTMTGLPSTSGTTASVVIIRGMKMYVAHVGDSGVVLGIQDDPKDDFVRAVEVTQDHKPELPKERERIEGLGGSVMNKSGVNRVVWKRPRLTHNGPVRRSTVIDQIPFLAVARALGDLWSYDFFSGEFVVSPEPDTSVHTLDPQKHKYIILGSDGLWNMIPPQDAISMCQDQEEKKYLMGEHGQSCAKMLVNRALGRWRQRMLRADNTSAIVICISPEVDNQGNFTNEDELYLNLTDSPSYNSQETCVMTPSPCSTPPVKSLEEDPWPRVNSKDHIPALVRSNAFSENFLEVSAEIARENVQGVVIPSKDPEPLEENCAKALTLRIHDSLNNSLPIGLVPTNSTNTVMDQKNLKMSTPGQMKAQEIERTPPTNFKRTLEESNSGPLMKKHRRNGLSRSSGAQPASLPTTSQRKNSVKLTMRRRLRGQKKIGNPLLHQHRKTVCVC
Test: RapidFire Mass Spectrometry qHTS Assay for Modulators of WT P53-Induced Phosphatase 1 (WIP1) (AID 1347424);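 note: amount of dephosphorylated VEPPL-S-QETFS peptide product formed by WIP1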
Settings: WIP1 dephosphorylation of phosphopeptide, RapidFire MS; series mostly up to 63 µM
In short: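 Mass-spectrometric measurement of dephosphorylated peptide after a 5 min room-temperature reaction of 10 nM WIP1 with 2 uM phosphopeptide, following 1 h compound preincubation in 30 mM MgCl2 buffer.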
With `CC(=O)Oc1cc2c(s1)CCN(C(C(=O)C1CC1)c1ccccc1F)C2` (stereo unspecified) the outcome was “inactive”.
In the case of `NC(N)=Nc1nc(CSCC/C(N)=N/S(N)(=O)=O)cs1`, the outcome is reported as “inactive”.
For `CCCNC(=O)NS(=O)(=O)c1ccc(Cl)cc1`, the outcome was “inactive”.
In the case of `CCN(CC)CCNC(=O)c1ccc(N)cc1`, the outcome is reported as “inactive”.
For `CC/C(=C(\c1ccccc1)c1ccc(OCCN(C)C)cc1)c1ccccc1`, the outcome was “inactive”.
With `CC(C)(C)c1ccc(C(O)CCCN2CCC(C(O)(c3ccccc3)c3ccccc3)CC2)cc1` (stereo unspecified) the outcome was “inactive”.

Molecular target: Protein phosphatase 1D (Homo sapiens) (UniProt O15297)
Test: Rhodamine-PBP qHTS Assay for Modulators of WT P53-Induced Phosphatase 1 (WIP1) (AID 1347425)
Settings: recombinant WIP1, Rhodamine-PBP phosphate fluorescence, real-time; series mostly up to 57.5 µM
In short: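 5 nM WIP1 + 10 uM Rh-PBP, 50 mM Tris pH 7.5, 30 mM MgCl2, 1 mM TCEP, 0.1 mM EGTA, BSA; cpds pinned, 1 hr RT; + 10 uM phosphopeptide; fluorescence 1-min reads x 11 min; delta = f1 - f0.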
With `CC(=O)Oc1cc2c(s1)CCN(C(C(=O)C1CC1)c1ccccc1F)C2` (stereo unspecified) the outcome was “inactive”.
With `NC(N)=Nc1nc(CSCC/C(N)=N/S(N)(=O)=O)cs1` the outcome was “inactive”.
For `CCCNC(=O)NS(=O)(=O)c1ccc(Cl)cc1`, the outcome was “inactive”.
With `CCN(CC)CCNC(=O)c1ccc(N)cc1` the outcome was “inactive”.
With `CC/C(=C(\c1ccccc1)c1ccc(OCCN(C)C)cc1)c1ccccc1` the outcome was “inactive”.
With `CC(C)(C)c1ccc(C(O)CCCN2CCC(C(O)(c3ccccc3)c3ccccc3)CC2)cc1` (stereo unspecified) the outcome was “inactive”.
